According to PubChem BioAssay (NCI):
About 79,000 compounds went through this panel and 15% of them were active in at least one assay; those are over-represented in the sample as a whole. Rule as the data show it: active = growth inhibition above about 70%; inactive = the rest.

Assays:
[1] = NCI Yeast Anticancer Drug Screen. Data for the rad50 strain (AID 155);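 also: 0% = growth of vehicle-only cultures of the same strain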; settings: S. cerevisiae rad50 strain growth inhibition; at 50.0 µM; hits give high values
Method in brief: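 Yeast carrying a defined DNA repair defect were exposed to test compounds, and growth was compared with vehicle-treated controls to give percent inhibition.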

[2] = NCI Yeast Anticancer Drug Screen. Data for the mec2-1 strain (AID 157); settings: S. cerevisiae mec2-1 strain, at 50.0 µM, hits give high values
Method in brief: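 Growth inhibition is read against vehicle-treated controls after compound exposure of the mec2-1 yeast strain, which is defective in DNA damage repair or cell cycle control.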

[3] = NCI Yeast Anticancer Drug Screen. Data for the sgs1 mgt1 strain (AID 161);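 also: 0% = growth of cultures given vehicle only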; settings: S. cerevisiae sgs1 mgt1 strain, at 50.0 µM, hits give high values
Method in brief: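 This yeast growth screen uses a strain with defined DNA-repair lesions; compound-treated growth is compared with vehicle-treated growth.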

[4] = NCI Yeast Anticancer Drug Screen. Data for the cln2 rad14 strain (AID 165);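 also: 0% = growth equal to vehicle treated cultures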; settings: S. cerevisiae cln2 rad14 strain, at 50.0 µM, hits give high values
Method in brief: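 Growth inhibition, relative to vehicle-treated controls, is the read-out. The test organism is a yeast strain with defined genetic alterations, cln2 rad14.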

[5] = NCI Yeast Anticancer Drug Screen. Data for the bub3 strain (AID 167); settings: S. cerevisiae bub3 mutant strain, at 50.0 µM, hits give high values
Method in brief: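 Compounds were applied to a genetically altered yeast strain carrying a cell-cycle control defect. Growth inhibition was scored against vehicle-treated controls.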

[6] = NCI Yeast Anticancer Drug Screen. Data for the mlh1 rad18 strain (AID 175); settings: S. cerevisiae mlh1 rad18 strain growth inhibition; at 50.0 µM; hits give high values
Method in brief: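 Cells of a genetically altered yeast strain, deficient in DNA damage repair, were treated with compound. Their growth was then compared with that of vehicle-treated cultures to give inhibition.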

Measured: growth inhibition

CC(=O)Nc1ccc(NC(=O)Nc2cccc(Cl)c2C)cc1
inactive: [1] 2.75% | [2] -0.35% | [3] 3.05% | [4] 11.7% | [5] 17.4% | [6] 5.3%

COc1ccc(OCCO)cc1
inactive: [1] -10.4% | [2] -17.8% | [3] -6.85% | [4] -27.1% | [5] -22.1% | [6] -0.15%

OC1CCCSc2ccccc21 (stereo unspecified)
inactive: [1] 19.6% | [2] 1% | [3] -4.8% | [4] 8% | [5] 2.8% | [6] -1.45%

O=c1[nH]c(=O)n(C2OC(CO)C(O)C2O)cc1OCc1ccccc1 (stereo unspecified)
inactive: [1] -31.8% | [2] -19.8% | [3] -22.8% | [4] 4.75% | [5] -6.6% | [6] -31.5%

Cc1cc(C#N)c[n+](C)c1
inactive: [1] -7.25% | [2] -14.3% | [3] -25% | [4] 16.1% | [5] 5.25% | [6] -3.75%

CCCCOC(=O)c1ccc(OC(=O)Nc2ccccc2)cc1
inactive: [1] 11.2% | [2] 6% | [3] 11.4% | [4] 7.7% | [5] 17.6% | [6] 3.7%

NC(=O)C1C2CC3C(C2O)C31C(N)=O (stereo unspecified)
inactive: [1] -13.1% | [2] -4% | [3] -14% | [4] -30.1% | [5] -12.9% | [6] -28.7%

Nc1nc2c(ccc3ccccc32)[nH]1
inactive: [1] -19.8% | [2] 6.8% | [3] 8.4% | [4] 6.5% | [5] 10.3% | [6] 21.6%

c1ccc(CNc2ncccn2)nc1
inactive: [1] 21.8% | [2] 7.45% | [3] 40.7% | [4] 7.35% | [5] -10% | [6] 11.4%

N=c1c2ncn(C3OC(COP(=O)(O)O)C(O)C3O)c2ncn1O (stereo unspecified)
inactive: [1] 12.7% | [2] 0% | [3] -6.6% | [4] -18% | [5] -9.6% | [6] 1.15%

Cn1c(=O)c2c(nc(N/N=C/c3ccccc3C(=O)O)n2C)n(C)c1=O
inactive: [1] -14.2% | [2] -3.15% | [3] -7.9% | [4] 12.3% | [5] -66.5% | [6] -15.3%

CCOC(=O)CC1(C)OCCO1
inactive: [1] 31.9% | [2] 11.4% | [3] 8.95% | [4] 21.8% | [5] 21.3% | [6] 28%

CCCCCCCCSC1=NS(=O)(=O)c2ccccc21
inactive: [1] 64% | [2] 28.6% | [3] 44.5% | [4] 31.1% | [5] 49.2% | [6] 31.1%

O=c1c2c(-c3ccccc3)c3ccccc3nc2cnn1-c1ccccc1
inactive: [1] -18.4% | [2] -11% | [3] -18.4% | [4] -18.4% | [5] -24.9% | [6] -14.2%

CC(Oc1ccccc1-c1ccccc1)C(=O)N(C)C (stereo unspecified)
inactive: [1] -15.2% | [2] -0.2% | [3] 1.45% | [4] 0.75% | [5] -20.6% | [6] -45.6%

Cc1cccc(Cl)c1NC(=O)c1ccc(C(=O)Nc2c(C)cccc2Cl)cc1
inactive: [1] -3% | [2] -17.1% | [3] 5.25% | [4] 4.05% | [5] 2.6% | [6] -12.1%

c1ccc2c(c1)CCCN2c1nc(N2CCCC2)nc(N2CCOCC2)n1
inactive: [1] -11.6% | [2] -21.8% | [3] 4.4% | [4] 7.25% | [5] 5.45% | [6] -8.25%

CCCCC(CCC)OC(=O)Nc1cccc2ccccc12 (stereo unspecified)
inactive: [1] 35.1% | [2] 0.35% | [3] 3.35% | [4] -16.1% | [5] -0.15% | [6] 40%

O=C(/C=C(\O)C(=O)O)/C=C(\O)c1ccc(Cl)cc1
inactive: [1] -15.7% | [2] 0.7% | [3] -27.4% | [4] -10.4% | [5] -23.8% | [6] -31.5%

CCOC(=O)/C(C#N)=C/NCC1CC1
inactive: [1] -21.8% | [2] -33.5% | [3] 1.6% | [4] 10.6% | [5] -33.2% | [6] -22.6%

NCCS/C=C/C(=O)Oc1ccc(Br)cc1
inactive: [1] 35.5% | [2] 0.85% | [3] 12.1% | [4] -1.3% | [5] -9.9% | [6] 53.9%
